Reference: PubChem BioAssay (NCI)
Compounds without any hit were thinned out: in the full panel of roughly 83,000, 20% have a hit.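 Cells were grown in 96-well plates and exposed to the test compound at a single concentration for 48 hours; results are reported as percent growth, with values below 10 considered active.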 Values without a mark were called inactive. Activity calls are given as the source filed them.

What was measured:
Test in all cases: NCI-60 one-dose screen, 48 h (100 = growth as untreated, 0 = no growth, -100 = all killed)
Conditions in all cases: 10 µM unless noted
SK-MEL-2 melanoma = test system: SK-MEL-2 melanoma
EKVX NSCLC = test system: EKVX NSCLC
SN12C renal = test system: SN12C renal
UO-31 renal = test system: UO-31 renal
TK-10 renal = test system: TK-10 renal
ACHN renal = test system: ACHN renal
A498 renal = test system: A498 renal
CCRF-CEM leukemia = test system: CCRF-CEM leukemia
MOLT-4 leukemia = test system: MOLT-4 leukemia
RPMI-8226 leukemia = test system: RPMI-8226 leukemia
OVCAR-8 ovarian = test system: OVCAR-8 ovarian
OVCAR-5 ovarian = test system: OVCAR-5 ovarian
OVCAR-4 ovarian = test system: OVCAR-4 ovarian
SK-OV-3 ovarian = test system: SK-OV-3 ovarian
IGROV1 ovarian = test system: IGROV1 ovarian
OVCAR-3 ovarian = test system: OVCAR-3 ovarian
HS 578T breast = test system: HS 578T breast
NCI/ADR-RES ovarian = test system: NCI/ADR-RES ovarian
SR leukemia = test system: SR leukemia
CAKI-1 renal = test system: CAKI-1 renal

Row | SMILES | growth (SK-MEL-2 melanoma) | growth (EKVX NSCLC) | growth (SN12C renal) | growth (UO-31 renal) | growth (TK-10 renal) | growth (ACHN renal) | growth (A498 renal) | growth (CCRF-CEM leukemia) | growth (MOLT-4 leukemia) | growth (RPMI-8226 leukemia) | growth (OVCAR-8 ovarian) | growth (OVCAR-5 ovarian) | growth (OVCAR-4 ovarian) | growth (SK-OV-3 ovarian) | growth (IGROV1 ovarian) | growth (OVCAR-3 ovarian) | growth (HS 578T breast) | growth (NCI/ADR-RES ovarian) | growth (SR leukemia) | growth (CAKI-1 renal)
1 | COc1ccc2cc(-c3nn(-c4ccc(C(=O)O)cc4)cc3CO)ccc2c1 | 83.2% | 90.7% | 106% | 86.6% | 104% | 104% | 94.5% | 102% | 84.7% | 95.1% | 101% | 100% | 106% | 107% | 99.2% | 93.5% | 97.3% | 99.8% | – | –
2 | Clc1ccc2c(NCCCCNc3nc(N4CCCCC4)nc4ccccc34)ccnc2c1 | -65.9% (active) | 38.9% | 20.3% | -55.6% (active) | -59.5% (active) | -43.7% (active) | – | -22.9% (active) | – | -45.9% (active) | 11.7% | 17.1% | 29.8% | 50.8% | 20.8% | -27.3% (active) | -19.9% (active) | 19.3% | -35.7% (active) | –
3 | CC1=C(O)C(=O)C(C(C#N)(C#N)C(C#N)C#N)C1 (centres undefined) | 83.9% | 95.3% | 100% | 94.3% | 105% | 106% | 97.1% | 112% | 100% | – | 101% | 109% | 107% | 99% | 102% | 94.8% | – | 97.7% | 99.3% | –
4 | COc1ccc(C2Nc3c(c(C(C)(C)C)nn3-c3ccccc3)C(=O)CS2)cc1 (centres undefined) | 98.8% | 93.9% | 99.8% | 72% | – | 99.9% | 113% | 83.9% | 75.7% | 82.7% | 98.4% | 108% | 114% | 106% | 84.3% | 101% | 118% | 94.8% | 87% | 81.9%
5 | O=C(O)c1c(=O)cccc2ssc12 | 11.6% | 11% | 14.3% | 21.7% | – | 3.95% (active) | -76.8% (active) | 4.61% (active) | -23.3% (active) | 4.35% (active) | 24.1% | -52.8% (active) | -37.1% (active) | 39.1% | 76.1% | -34.3% (active) | 22.4% | 29.2% | -9.58% (active) | 68.5%
6 | Cc1cc2nc3[nH]c4ccccc4c3nc2cc1C | 104% | 79.3% | 83.4% | 68.4% | 107% | 91.9% | – | 76.2% | – | – | 62.3% | 102% | 82.8% | 86.2% | -6.27% (active) | 92% | 1.63% (active) | 78.9% | 14.2% | –
7 | Cc1cc2c3ccccc3ccc2[n+]2ccccc12 | 40.5% | 14.5% | -7% (active) | 56.9% | 88.4% | 95.1% | 9.14% (active) | 48.7% | – | – | -28.5% (active) | 81.1% | 31.6% | 71.5% | 34% | 27.1% | -23.7% (active) | 46.7% | -22.5% (active) | –
8 | CN(C)C(=S)N=Nc1c(O)[nH]c2ccccc12 | -12.6% (active) | 14.8% | 25.1% | -19.1% (active) | 28.9% | 16.9% | 1.31% (active) | -11.6% (active) | -12.4% (active) | – | -24.1% (active) | 35.3% | 14.9% | 18.8% | -58.9% (active) | 3.86% (active) | 13.4% | -11.6% (active) | -17.8% (active) | –
9 | CN1CCN(c2nc(NCCCNc3ccnc4cc(Cl)ccc34)c3ccccc3n2)CC1 | 80.7% | 77.3% | 57.2% | 37.3% | 116% | 50% | 72.1% | 18.6% | 18.6% | 8.13% (active) | 38.8% | 84.8% | 59.8% | 66.6% | 70.7% | 75.8% | 79.5% | 96.3% | – | –
10 | CN(C)[C@@H]1C(=O)C(C(=O)NCc2nc3[nH]cnc(=S)c3[nH]2)=C(O)[C@@]2(O)C(=O)C3=C(O)c4c(O)cccc4[C@@](C)(O)[C@H]3C[C@@H]12 | 13.1% | 88.8% | 87.8% | 47.4% | 22.7% | 74% | 101% | 14.1% | 12.9% | – | 7.48% (active) | 36.3% | 39.8% | 19.9% | 12.5% | 38.7% | 73.5% | 30.5% | 12.5% | –
11 | Clc1ccc2c(NCCNc3nc(N4CCOCC4)nc4ccccc34)ccnc2c1 | -42.9% (active) | 31.1% | 0.0194% (active) | -89% (active) | -88.6% (active) | -44.2% (active) | -12.8% (active) | -8.56% (active) | – | – | -25.8% (active) | 51.8% | 3.78% (active) | -37.8% (active) | 48.8% | -75% (active) | -13.9% (active) | 47.9% | -23.5% (active) | –
12 | NC(N)=N/N=C(/c1ccccc1)c1ccc(F)cc1 | -15.1% (active) | 35.1% | 17.2% | -8.69% (active) | 50.5% | 29.3% | -16.6% (active) | -14.3% (active) | -10.1% (active) | – | -65.7% (active) | 4.37% (active) | 27.9% | 17.6% | – | -48.8% (active) | -13.4% (active) | -37.3% (active) | -19.4% (active) | –
13 | CCOC(=O)c1cc(C(=O)c2ccc(O)c(O)c2)n2ccc(-c3ccn4c(C(=O)c5ccc(O)c(O)c5)cc(C(=O)OCC)c4c3)cc12 | 103% | 94.9% | 94.7% | 63.4% | 83.3% | 97.4% | – | 84.5% | 63.3% | 74.4% | 91.4% | 121% | 86.5% | 100% | 87.4% | 101% | 85.8% | 102% | 62.3% | –
14 | CN(C)c1ccc(NC(=O)c2ccc(/C=C/C(=O)c3ncc[nH]3)cc2)cc1 | 92% | 73% | 44.9% | 37.9% | 74% | 71.4% | 94.1% | 4.98% (active) | – | -4.78% (active) | 26.6% | 95.4% | 75.7% | 64.2% | 69.8% | 25.7% | 88.1% | 64% | 5.75% (active) | –
15 | CC[C@@H]1O[C@H](O[C@@H](c2cnc[nH]2)[C@H](NC(=O)c2nc([C@H](CC(N)=O)NC[C@@H](N)C(N)=O)nc(N)c2C)C(=O)N[C@H](C)[C@H](O)[C@H](C)C(=O)N[C@@H](C(=O)NCCc2nc(-c3nc(C(=O)NCCCCN=C(N)N)cs3)cs2)[C@@H](C)O)[C@H](O[C@@H]2O[C@H](CO)[C@H](O)[C@H](OC(N)=O)[C@@H]2O)[C@H](C)[C@@H]1C | 101% | 91.8% | 21.9% | 23.2% | 71.9% | – | 78.2% | 80.5% | 46.8% | – | 47.2% | 59.5% | 85.6% | 41.8% | 45.5% | 60.8% | 38.8% | 20.1% | – | –
16 | CCc1nc(N)nc(N)c1C#CC(C)c1ccc(-c2ccncc2)cc1Cl (centres undefined) | 33.3% | 25% | 18.4% | 10.9% | 18.8% | 14.1% | 22.7% | 10.9% | – | 15.1% | 20.8% | 57.6% | 30.9% | 33% | 18.2% | 19.1% | 38.7% | 21.8% | 14.7% | –
17 | CCOC(=O)c1c(C(=O)OCC)c2cc(-c3ccn4c(C(=O)c5ccccc5)c(C(=O)OCC)c(C(=O)OCC)c4c3)ccn2c1C(=O)c1ccccc1 | 89.8% | 90.4% | 93.6% | 66.6% | 112% | 96.3% | 86.8% | 72.9% | 68.1% | 50.6% | 71.8% | 130% | 89.2% | 109% | 82.3% | – | 80.7% | 89.5% | 90.4% | –
